Mcl1-Bid inh: Mcl-1/Bid binding inhibitors, primary screen, biochemical, TR-FRET, 1536-well; actives 0.97% (n = 220,000); inhibition, % at 21.7 µM; AID 1021, 2008; Induced myeloid leukemia cell differentiation protein Mcl-1 (Homo sapiens), Q07820; TR-FRET Mcl-1/Bid-Dy647 peptide binding;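 active = compounds that cut the binding signal by more than half at the single screening dose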;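 also: His-tagged Mcl-1 with europium anti-His antibody binding Bid BH3 peptide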
Target sequence (Q07820 whole entry, looked up): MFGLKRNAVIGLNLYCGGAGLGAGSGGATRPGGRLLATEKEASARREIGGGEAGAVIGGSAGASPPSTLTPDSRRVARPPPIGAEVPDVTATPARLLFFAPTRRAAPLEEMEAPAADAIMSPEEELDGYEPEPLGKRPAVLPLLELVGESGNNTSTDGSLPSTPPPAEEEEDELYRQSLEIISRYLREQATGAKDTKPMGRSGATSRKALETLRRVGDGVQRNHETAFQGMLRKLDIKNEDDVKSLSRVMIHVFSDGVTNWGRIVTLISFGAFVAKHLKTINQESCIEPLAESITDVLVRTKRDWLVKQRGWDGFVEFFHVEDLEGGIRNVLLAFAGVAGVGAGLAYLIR
Mcl-1 Bim block: inhibitors of Bim peptide binding to Mcl-1, primary screen, biochemical, bead-based flow cytometry, multiplex | Bim peptide-Mcl-1 binding | inhibition, % at 10 µM | Induced myeloid leukemia cell differentiation protein Mcl-1 (Homo sapiens), Q07820 | actives 0.1% (n = 190,000) | AID 1009, 2008; in the data active = inhibition above about 40%
p47phox inh: p47phox/p22phox peptide binding inhibitors, primary screen, biochemical, uHTS, NADPH oxidase regulatory subunit | Neutrophil cytosol factor 1 (Homo sapiens), P14598 | inhibition, % at 24.7 µM | actives 0.53% (n = 220,000) | fluorescence polarization, 2 h;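 active = inhibition above about 30%, limit read from the data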
Mcl1 Noxa PPI: Mcl-1/Noxa binding inhibitors, primary screen, biochemical, TR-FRET, 1536-well | actives 1.5% (n = 220,000) | TR-FRET Mcl-1/Noxa peptide binding, 2 h | inhibition, % at 21.7 µM | Induced myeloid leukemia cell differentiation protein Mcl-1 (Homo sapiens), Q07820;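 active = compounds that cut the protein-peptide binding signal by more than 50% relative to plate controls in a single-dose test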;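 also: His-tagged Mcl-1 with rhodamine Noxa BH3 peptide and terbium anti-His antibody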
14-3-3 Bad PPI: inhibitors of 14-3-3 zeta/Bad binding, primary screen, biochemical, TR-FRET, bovine 14-3-3 zeta; actives 0.71% (n = 220,000); inhibition, % at 21.7 µM; 14-3-3 protein zeta/delta (Bos taurus), P63103; TR-FRET 14-3-3zeta/Dy647-pBad peptide displacement, 1 h; AID 781, 2007;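 active = inhibition above about 70%, limit read from the data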
Target sequence (P63103 whole entry, looked up): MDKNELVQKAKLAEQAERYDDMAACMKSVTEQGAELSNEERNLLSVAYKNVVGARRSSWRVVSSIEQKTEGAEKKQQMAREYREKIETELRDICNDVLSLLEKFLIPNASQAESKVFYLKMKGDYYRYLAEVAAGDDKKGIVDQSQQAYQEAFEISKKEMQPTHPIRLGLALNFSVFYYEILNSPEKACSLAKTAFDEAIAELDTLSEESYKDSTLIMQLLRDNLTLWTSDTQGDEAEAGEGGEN
Large screens that a line does not name were inactive; [ ] = another dose, or the depositor's remark. An excerpt weighted towards active compounds, which were near 3.1% of everything screened.

CCOC(=O)c1c(-c2ccccc2)csc1NC(=O)/C(C#N)=C/c1ccc(O)c(OC)c1	none (no result: Mcl-1 Bim block)
Cc1ccc2[nH]c(C(=O)O)c(NC(=O)[C@@H]3C[C@@H]3c3ccccc3)c2c1	p47phox inh 113 (no result: Mcl-1 Bim block)
COC(=O)c1cccc(NC(=O)CCNC(=O)c2ccc([N+](=O)[O-])cc2)c1	none
CCCCCNC(=O)c1ccc2c(=O)[nH]c3c(C(=O)NCC4CCCO4)sc(=S)n3c2c1 (stereo not drawn)	Mcl1 Noxa PPI 52
CCOC(=O)c1cc(C)nn1-c1nc(Cl)cc(OC)n1	none
CCOCCCNc1ncc2c(n1)CC(c1ccc(C)cc1)CC2=O (stereo not drawn)	none
Cc1nnc(SCC(=O)Nc2cccc(S(=O)(=O)N(C)c3ccccc3)c2)s1	none
Cc1nc(N)sc1-c1csc(Nc2ncccn2)n1	Mcl1-Bid inh 91.4, Mcl1 Noxa PPI 87.2, 14-3-3 Bad PPI 89.1
CC(=O)c1cc(CN2CCN(C3CCCCC3)C(CCO)C2)cs1 (stereo not drawn)	none
Cc1nnc(SCC(=O)N2CCN(C(=O)c3ccco3)CC2)n1-c1ccccc1	none
Nc1c(C(=O)NC2CC2)sc2nc3c(c(-c4ccco4)c12)CC/C3=C/c1ccco1	Mcl1-Bid inh 84, Mcl1 Noxa PPI 97
CCn1c2ccccc2n2c(=O)c(=O)n(CC(=O)Nc3ccc(C(C)C)cc3)nc12	none
CC1CC(C)(C)NC(=S)N1CC(=O)NCc1ccc2c(c1)OCO2 (stereo not drawn)	none
COc1ccc(C(=O)NC(=S)Nc2ccc3oc(=O)ccc3c2)cc1	none
CC1(C)CC(=O)C(C=NCCN2CCN(C3CC(=O)N(c4ccc(Br)cc4)C3=O)CC2)=C(O)C1 (stereo not drawn)	none
CCCCNC(=O)c1ccc(S(=O)(=O)c2ccc(Cl)cc2)c(NC(C)=O)c1	14-3-3 Bad PPI 72
Cc1ccc(-n2c(SCC(=O)Nc3ccc(N4CCOCC4)cc3)nc3ccccc3c2=O)cc1	none
CCc1c(C)nc2ncnn2c1NCCc1ccc(Cl)cc1	none
CCn1c(COc2ccc(=O)n(-c3ccccc3)n2)nnc1SC	none
Cc1ccccc1NCC(=O)N/N=C/C(Br)=C/c1ccccc1	Mcl1-Bid inh 90
CCN(Cc1ccccc1)S(=O)(=O)c1ccc(C(=O)N2CCN(c3nc4ccccc4s3)CC2)cc1	none
CC(C)NC(=O)c1cc(=O)n(C)c(=O)n1C	14-3-3 Bad PPI 88
O=C(CCCCn1c(=S)[nH]c2ccsc2c1=O)NCc1ccc2c(c1)OCO2	none
Cn1cc(CN(CCO)Cc2cccs2)c(-c2ccccc2F)n1	none
O=C(NCc1ccco1)c1cc2ccc(O)cc2oc1=O	Mcl1 Noxa PPI 56 (no result: 14-3-3 Bad PPI)
Nc1ccc(N2CCCCC2)cc1N1CCCCC1	Mcl1 Noxa PPI 76
CC(CSc1nnnn1-c1ccccc1)Cn1c(N2CCN(C)CC2)nc2c1c(=O)[nH]c(=O)n2C (stereo not drawn)	Mcl1 Noxa PPI 52
COc1ccc(C2=NN(c3ccccc3)C(=O)/C2=C\c2ccc(O)c(OC)c2)cc1	Mcl1 Noxa PPI 52
Cc1ccc(Cl)cc1N1CCN(Cc2nc3ccsc3c(=O)[nH]2)CC1	none
Cc1cc(C)n2nc3nc(N4CCCCC4)nc(-c4ccco4)c3c2n1	Mcl1 Noxa PPI 66
COc1cccc(/C=C/C(=O)OCC(=O)NCCC2=CCCCC2)c1	none
Cc1nc(S/C(=C\c2ccc(-c3ccc(C(=O)O)c(Cl)c3)o2)C(=O)O)n[nH]1	Mcl1-Bid inh 55, Mcl1 Noxa PPI 93, 14-3-3 Bad PPI 86 (no result: Mcl-1 Bim block)
O=C(N/N=C/c1ccc(Cl)c([N+](=O)[O-])c1)c1cc(-c2ccc3c4c(cccc24)CC3)n[nH]1	Mcl1 Noxa PPI 64 (no result: Mcl-1 Bim block)
CC[C@@H](C)C(NC(=O)OC(C)(C)C)c1cn([C@@H](CCC(=O)OC(C)(C)C)C(=O)N2CCN(C(=O)OC(C)(C)C)CC2)nn1 (stereo partly drawn)	none
Oc1ccc(/C=N/Nc2cc(N3CCCC3)nc(N3CCCC3)n2)cc1O	Mcl1 Noxa PPI 65
Fc1cc(F)c2nc(Nc3nc4cc5c(cc4s3)OCO5)sc2c1	Mcl1-Bid inh 91, Mcl1 Noxa PPI 99, 14-3-3 Bad PPI 95[fluorescence artefact?]
Cc1cccc(C2=N/C(=C\c3cccs3)C(=O)O2)c1	none
COc1ccc(N=Cc2cc3c(cc2O)OC(N)=C(C#N)C3c2ccccc2)cc1 (stereo not drawn)	none
COc1ccc(NC(=S)Nn2cnnc2)cc1OC	none
Cc1ccc(C(=O)Nc2ccc(C(=O)O)cc2)cc1S(=O)(=O)Nc1cccc([N+](=O)[O-])c1	none
COc1ccc(CCNC(=O)CN(c2ccc(OC)c(OC)c2)S(C)(=O)=O)cc1	Mcl1 Noxa PPI 75
CCCCCn1c(N)c(-c2nc3ccccc3o2)c2c([N+](=O)[O-])nn(CC)c(=O)c21	Mcl1-Bid inh 60, Mcl1 Noxa PPI 97
COc1cc(/C=C(\C#N)c2ccccn2)cc(OC)c1O	none (no result: Mcl-1 Bim block)
O=C(CSc1ccccn1)Nc1ccc2ccccc2c1	none
CCCS(=O)(=O)N1CCCC(C(=O)NCCc2ccc(Cl)cc2)C1 (stereo not drawn)	Mcl1-Bid inh 55
Cc1sc(NC(=O)c2sc3nc4c(C)cccc4cc3c2N)c(C#N)c1C	Mcl1-Bid inh 97, Mcl1 Noxa PPI 96
Cc1cccc2cc3c(N)c(C#N)sc3nc12	none
Cc1cc(C)c(C)c(C(=O)CSc2nnc(C)c(=O)[nH]2)c1C	none
COc1cccc(Oc2nccc(N(C)C)c2C#N)c1	none
O=C(CCCN1C(=O)c2ccccc2C1=O)Nc1ccccc1	Mcl1-Bid inh 78 (no result: Mcl-1 Bim block)
CCOC(=O)c1c(C)[nH]c(C(=O)CSc2nnc(-c3ccncc3)n2CC)c1C	none
CCCCCCNC(=O)N[C@@H](C(=O)NCCC[C@H]1CN2C(=NC[C@@H]2Cc2ccccc2)N1CCc1cccc(OC)c1)C(C)C	p47phox inh 66 (no result: Mcl-1 Bim block)
CC1(C)CC(=O)C(C(C#Cc2ccccc2)C2=C(O)CC(C)(C)CC2=O)=C(O)C1	Mcl1 Noxa PPI 57
O=C(N/N=C/c1ccc(-c2ccc(Cl)c(C(=O)O)c2)o1)c1cc2c(ccc3ccccc32)o1	Mcl1-Bid inh 96, Mcl1 Noxa PPI 110 (no result: Mcl-1 Bim block)
CCC(C)[C@@H](NC(=O)OC(C)(C)C)c1nnc(S(=O)(=O)Cc2cccc(C)c2)o1 (stereo partly drawn)	p47phox inh 60
Cn1c(=O)nc2n(Cc3ccccc3)c3cccc(Cl)c3cc-2c1=O	Mcl1-Bid inh 62
COc1ccc(NS(=O)(=O)c2ccc(C)c(NC(=O)c3ccc(C)c(S(=O)(=O)N4CCOCC4)c3)c2)cc1	none
Nc1nc(CCOc2ccc(F)cc2)cs1	p47phox inh 40
Cc1ccc(CNC(=O)c2ccc3c(=O)[nH]c4c(C(=O)NCC5CCCO5)sc(=S)n4c3c2)cc1 (stereo not drawn)	Mcl1 Noxa PPI 74

Bioassay records deposited in PubChem BioAssay by several laboratories.
